41 sequences from PubChem BioAssay AID1347423 (Functional Genomics Laboratory (NCATS/FGL), 2020) can be followed below.

Screen size: about 52,000 sequences; about 210 (0.4%) were called active.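 Rule for the calls: active = gene whose silencing raises cell survival under the drug, median off-target-corrected z-score across its silencing RNAs 2 or more; inactive = the rest.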 Only a selection was taken, and actives are over-represented in it overall.

The experiment can be described thus: Resistance to Poly (ADP-Ribose) Polymerase inhibitor: Gene Identification via Genome-wide siRNA Screen. The following applies: mouse BRCA2 R2336H ES cells, olaparib, CellTiter-Glo viability; stronger effect = higher value. A digest of the protocol: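 Mouse BRCA2 R2336H ES cells were reverse-transfected with siRNA (20 nM final), treated at 48 h with 500 nM olaparib, and read by CellTiter-Glo after 72 h. Scores: MAD-based z per siRNA, median per gene, seed off-target correction.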
For CCAUAUCCGUAGGUAUAUCTT against Htr2a, the z-score was 1.02 (inactive). The figure for CCUGCAGCUGUAAAACCUGTT against Mt4 is -0.909 (inactive); for GCUUUUACAAGACCUGUUCTT against Pde2a it is 1.02 (active). Turning to GCCAACUCAGUUUUGAAUGTT against 4930404J24Rik, the z-score is -0.142 (inactive).

“GGAAAUUUCUUAGCACGAATT against Ppp4r1”: the z-score is 0.667 (inactive).

As to “GGAAACUUCUGCACUUGGGTT against 4930474M22Rik”, the z-score was 1.02 (inactive). Consider GGCCAUUAACAGCAGUCUGTT against Kifc1, for which the z-score is -2.66 (inactive). Turning to “GGCAACUUUGUUAUAUACATT against Sh2bp1”, the z-score is -0.76 (inactive). The figure for “CGACUUCAUAAUUAUGCAATT against Als2” is 0.307 (inactive); for GCUUCACAAGCAGUGUACUTT against Slc37a1 it is 1.96 (active); for CCAACUGUAGAUGUAUAUATT against Pmp22 it is 0.0495 (inactive). Take “GGCUAGAGACUUGGUUUUUTT against E430025L02Rik”: the z-score was 1.23 (inactive). For the sequence “GGAGACAGAAUGCACAUUUTT against Tff3”, the z-score was -1.75 (inactive). The figure for CAAUAACAGCGAAACAUCCTT against Scn4b is 2.18 (inactive); for GCUAUCAACAAUCUUCGAATT against Azi1 it is 0.37 (inactive). In the case of CCCACCUAGGUUCAUCCCATT against Fath, the z-score is 2.93 (active). Consider GGUUUGAAAUCAGCAUGAUTT against A530065I17Rik, for which the z-score is -0.647 (inactive). Turning to GGAGGUUUUGAUGGACUGUTT against 2610528H13Rik, the z-score was -0.424 (inactive). With GGGAACAGCAUCUCUGUCATT against E130115E03Rik, the z-score is -0.944 (inactive). The figure for “GGCCCUUCCCAAAGUAUUATT against Mup3” is 0.32 (inactive).

As to “GGUCAUACACUUCUGCACATT against C330006K01Rik”, the z-score was 1.27 (inactive). In the case of “GGAAUUUUCUAUAGUCCGGTT against Flrt2”, the z-score is 0.268 (inactive).

Consider GGCCAACUGAUUAAGAAACTT against Chrnb1, for which the z-score was 2.28 (active). Take GGAAUGUUCUGUCGCUAUGTT against Nrp1: the z-score was 0.0552 (inactive). For the sequence CGAGAUCACGAGAUCGGUUTT against Prdm4, the z-score was 2.21 (inactive). As for CGAAGCUAAAGGAUAUAGATT against 1110025H10Rik, the z-score is 0.236 (inactive). Take GGAUUGUGCUGUGAAACAUTT against Pilrb: the z-score was -1.98 (inactive). On to GCUUCCUCUACAUCCUGCUTT against Kcnk15, for which the z-score is 2.57 (active). Take GGAAAAUUGAGAUUUCUGCTT against 1110003E01Rik: the z-score is 1.52 (inactive). For the sequence CCCAAUAAAACUUCCGGGATT against BC021608, the z-score was 0.531 (inactive). With GGAGCUCAGAUGCAAUGAGTT against Zfp393, the z-score is -0.714 (inactive).

As to CCCACAAGGUUAAGAUAUATT against Col14a1, the z-score is 0.22 (inactive). Regarding GGAGCUAAGACAGUUUGGATT against BC022133, the z-score was -1.16 (inactive). Turning to “GGUUGUUUAAACUCAGUUUTT against Slco4c1”, the z-score was -1.83 (inactive).

Regarding “GGCAUCUUCAAAUGACAUATT against Cic”, the z-score was 2.45 (active). With “CCGACAAAUAAAGGCUUUATT against Ddx52”, the z-score is -0.0103 (inactive). The figure for GCAGAUAUUCUCUGUGCAGTT against Ccnf is 2.22 (inactive); for GGAGAUGACGUGAAAACAATT against Srf it is 1.93 (inactive); for GGAGAAACUGAUGACAGUGTT against Plcb3 it is 1.47 (active). In the case of “GGAGCAAUGUUGUCACAACTT against Fbln1”, the z-score was -0.548 (inactive). For the sequence CCUGAGAACAUUUUAAUCATT against Tas2r116, the z-score was -0.685 (inactive).
